The whole screen tested about 310,000 compounds, of which about 14,000 (4.5%) showed an effect of 50% or more. The effect is printed as a negative number. What follows is part of a selection rich in strong results, with near analogues and random picks from the rest.
Target: human ether-à-go-go-related gene (hERG) potassium channel (human, UniProt Q12809)
Assay: primary screen, population patch clamp on CHO cells stably expressing hERG; higher = less effect of the substance
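Further: peak tail current of the secondary pulse compared with the same well before compound.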

human ether-à-go-go-related gene (hERG) potassium channel, sequence (Q12809 whole entry, looked up): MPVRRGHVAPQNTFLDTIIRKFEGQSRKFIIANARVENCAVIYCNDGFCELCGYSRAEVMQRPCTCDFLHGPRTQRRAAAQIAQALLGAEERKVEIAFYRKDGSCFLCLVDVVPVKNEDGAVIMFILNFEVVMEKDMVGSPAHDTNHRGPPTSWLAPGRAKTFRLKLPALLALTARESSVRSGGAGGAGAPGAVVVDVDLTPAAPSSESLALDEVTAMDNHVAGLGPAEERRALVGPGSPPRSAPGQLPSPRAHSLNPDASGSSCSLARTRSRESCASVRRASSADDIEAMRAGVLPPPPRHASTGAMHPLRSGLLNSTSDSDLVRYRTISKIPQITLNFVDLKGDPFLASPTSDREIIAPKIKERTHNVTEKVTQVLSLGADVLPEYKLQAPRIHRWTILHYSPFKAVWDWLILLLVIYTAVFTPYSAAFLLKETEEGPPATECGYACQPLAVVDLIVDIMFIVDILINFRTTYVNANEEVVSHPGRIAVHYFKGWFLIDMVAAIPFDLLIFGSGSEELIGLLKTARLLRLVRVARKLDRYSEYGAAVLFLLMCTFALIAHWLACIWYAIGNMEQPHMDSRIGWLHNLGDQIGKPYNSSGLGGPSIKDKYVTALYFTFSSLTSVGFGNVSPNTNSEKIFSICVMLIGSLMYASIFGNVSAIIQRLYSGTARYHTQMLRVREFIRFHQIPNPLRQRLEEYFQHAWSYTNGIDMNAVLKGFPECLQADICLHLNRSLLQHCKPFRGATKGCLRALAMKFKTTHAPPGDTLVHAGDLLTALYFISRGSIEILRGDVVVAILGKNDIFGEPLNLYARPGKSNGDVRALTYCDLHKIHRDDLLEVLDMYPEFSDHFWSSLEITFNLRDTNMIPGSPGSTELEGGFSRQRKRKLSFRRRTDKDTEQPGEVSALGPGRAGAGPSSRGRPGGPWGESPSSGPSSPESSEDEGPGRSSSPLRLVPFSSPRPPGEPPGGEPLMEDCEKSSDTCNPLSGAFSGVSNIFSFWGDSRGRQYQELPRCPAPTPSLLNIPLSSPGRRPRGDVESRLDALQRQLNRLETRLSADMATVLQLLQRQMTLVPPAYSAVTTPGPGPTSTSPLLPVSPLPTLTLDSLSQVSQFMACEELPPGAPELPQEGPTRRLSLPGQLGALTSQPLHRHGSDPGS

SMILES	hERG current change (%, negative = inhibition) at 10uM
COc1ccc(C2NC(=O)CCC2[N+](=O)[O-])c(OC)c1OC (stereo not shown)	12.2%
CC(C)(C)c1ccc(S(=O)(=O)N(CCCN2CCOCC2)Cc2cccs2)cc1.O=C(O)C(=O)O	-33.4%
CCOC(=O)c1c(OCCO)nn(-c2ccc(Cl)cc2)c1N	-51.8%
COc1ccc(S(=O)(=O)N2CCCCCC2)cc1C(=O)OCC(=O)NC(C)(C)C	-17.5%
O=C(CN(c1cccc([N+](=O)[O-])c1)S(=O)(=O)c1ccccc1)NCc1cccnc1	-42.2%
COC(=O)c1[nH]c2ccccc2c1NC(=O)Oc1ccccc1	12%
CCOC(=O)C1(CCc2ccccc2)CCN(C(=O)CCc2cnccn2)CC1	-66.5%
CN(CC(=O)Nc1c(Cl)cccc1Cl)C(=O)C1CCN(C(=O)Nc2ccccc2)CC1	11.5%
CCOC(=O)c1c(N)c2cc([N+](=O)[O-])ccc2n1C	18.1%
CCOc1ccccc1C1CC(=O)Nc2c1c(=O)n(C)c(=O)n2C (stereo not shown)	7.34%
CCC1CCc2sc(C(=O)NCC(c3ccc(OC)cc3)N3CCOCC3)cc2C1 (stereo not shown)	-5.82%
COc1ccc(CN(C)C(=O)C2CCN(C(=O)Nc3ccccc3)CC2)cc1	-16.3%
Cc1ccc(-c2nnc(N3CCCCCC3)c3ccccc23)cc1	1%
CCN(CC)P(=O)(c1ccccc1)c1c(C)nc2ccccn12 (stereo not shown)	-3.24%
CCOc1ccc(NC(=S)NCc2nc3ccccc3[nH]2)cc1	-74%
COc1ccc(-n2c(Cc3cccn3C)nnc2SCC(=O)Nc2cc(Cl)ccc2OC)cc1	-97.9%
CC(C)(C)c1ccc(Cn2c(=N)n(CC(O)c3ccco3)c3ccccc32)cc1.Cl (stereo not shown)	-71.9%
Nc1ccc(N=Nc2ccccc2O)c(N)c1	10.9%
CCCn1c(NC(=O)c2cccc(S(=O)(=O)N3CCCC3)c2)nc2ccccc21	-28.8%
Cc1cc(C)nc(N2CCC(C(=O)NC3CCCCCC3)CC2)n1	-4.75%
CCC(Sc1nc2n[nH]c(C)c2c(=N)n1-c1cc(Cl)ccc1C)C(=O)N1CCOCC1 (stereo not shown)	-0.58%
Cc1ccnc(NC(c2cccnc2)c2ccc3cccnc3c2O)c1 (stereo not shown)	-22.5%
Cl.OC(COc1ccccc1)CN1CCN(CC(O)COc2ccccc2)CC1 (stereo not shown)	-61.7%
Cc1nn(C)c(C)c1NC(=O)CSc1nnc(C)n1-c1ccccc1	-0.523%
O=C1NCN(c2ccccc2)C12CCN(c1nnnn1-c1ccccc1)CC2	-11.7%

SMILES	hERG current change (%, negative = inhibition) at 10uM
S=C(NCc1cccnc1)Nc1ccc(Oc2ccc(Cl)cc2)cc1	-0.652%
CCOC(=O)c1c(-c2ccccc2)cn2c(C)cc(C)nc12	-22.9%
COc1cccc(C(c2sc3ncnn3c2O)N2CC(C)OC(C)C2)c1 (stereo not shown)	0.441%
C=CCc1cccc(/C=N/NC(=O)c2ccccc2OC)c1O	14.1%
COc1ccc(OC)c(-c2nc(CN3CCCCC3c3cccnc3)c(C)o2)c1 (stereo not shown)	-1.11%
CCOC(=O)N1CCN(CC(O)COc2ccc(-c3ccccc3)cc2)CC1.Cl (stereo not shown)	-60.3%
O=c1[nH]c2cc3c(cc2cc1CN(Cc1cccnc1)Cc1nnnn1Cc1ccco1)OCCO3	-4.69%
CC(=O)Oc1ccc(-c2cc3c(OC(C)=O)cc(OC(C)=O)cc3oc2=O)cc1	14.1%
O=C(CN1CCN(S(=O)(=O)c2ccc(Br)cc2)CC1)Nc1ccc2c(c1)OCCO2	-27.9%
O=C(NC(=O)c1cccc(F)c1)OC[C@@H]1CCCN2CCCC[C@H]12	-36.7%
COc1ccc(CCn2c(-c3ccccc3)nc3c(c(=O)c4ccccc4n3C)c2=O)cc1	11.3%
O=C(O)C(=O)O.OC(CNC1CCCc2ccccc21)COc1c(Cl)cccc1Cl (stereo not shown)	-56.5%
N=c1c2ccccc2nc2n1CCCCCCCCCCC2	-62%
COc1ccccc1N1CCN(Cc2ccc(C(=O)O)cc2)CC1	14.4%
O=C(NC1(c2ccccc2)CC1)C1CCC(=O)N(Cc2ccc(Cl)cc2)C1 (stereo not shown)	-24.1%
Cc1ccccc1C(=O)NC(=S)Nc1ccc2[nH]c(=O)[nH]c2c1	23.1%
CC(C)(C)c1cc(NC(=O)Nc2ccccc2OC(F)(F)F)no1	26.4%
O=C(c1ccc2c(c1)OCO2)N1CCN(c2ccccc2)CC1	-10.9%
O=C(NCc1ccccc1F)C1CCC(=O)N(Cc2ccc(Cl)cc2)C1 (stereo not shown)	-42.1%
Cc1ccc(CN2CCN(CC(=O)NC(C)CCc3ccccc3)C2=O)cc1 (stereo not shown)	-20.6%
COc1ccccc1N1CCN(Cc2cccc(Br)c2)CC1.O=C(O)C(=O)O	-5.27%
O=C(CCc1ccccc1O)N/N=C/c1ccc(Sc2cccc3cccnc23)o1	21.8%
COCCCC1CCN(Cc2cn[nH]c2-c2cc(OC)c(OC)c(OC)c2)CC1	-61.8%
Cc1cncn1CCc1nc2c3ccccc3nc(SCC(=O)Nc3cccc(Cl)c3)n2n1	-78.4%
Cc1c(C(=O)NNC(=O)c2ccncc2)oc2ccccc12	-5.92%

SMILES	hERG current change (%, negative = inhibition) at 10uM
CC(=O)c1ccc2c(c1)OCO2	16.1%
OCCC1CN(Cc2ccc3cccc(F)c3n2)CCN1Cc1ccccc1 (stereo not shown)	-15.6%
Cc1ccc(NC(=O)CN(C)C(=O)CCC(=O)c2cccs2)cc1	-16.2%
CC1CCCC(C)N1CCNC(=O)CCn1nc(-c2ccccc2)ccc1=O (stereo not shown)	-46.8%
O=C(Nc1ccc(OC(F)(F)F)cc1)N1CCN(c2ccnc3cc(Cl)ccc23)CC1	-72.1%
O=C(C1CC1)N1CCc2cc(Br)cc(S(=O)(=O)NCc3ccco3)c21	-41%
COc1ccc(S(=O)(=O)N2CCN(CC(=O)Nc3cc(Cl)ccc3Cl)CC2)cc1	-7.44%
O=C1CCN(CCc2ccccc2)CCN1[C@H](CO)c1ccccc1	-25.7%
C=CCNCC(O)COc1ccc(C(C)=O)cc1OC.O=C(O)C(=O)O (stereo not shown)	-6.16%
COc1ccc(Cc2ccc(OC)c(N)c2)cc1N	-52.6%
CCN(Cc1ccccc1)Cc1c(F)cccc1F	-0.224%
C/C=C(\C)CN1CCN(c2cccc(C)c2C)CC1	-3.49%
COC(=O)c1ccc(COC(=O)CNC(=O)CNC(=O)c2ccc(OC)cc2)cc1	-6.8%
CN1CCN(CC(=O)Nc2c(C(=O)c3ccccc3)oc3ccccc23)CC1	-78.9%
O=C(Nc1ccc(CN2CCCCC2)cc1)c1ccc2c(c1)OCO2	-64.3%
C=CCn1c(=N)n(CC(=O)c2ccc(Br)cc2)c2ccccc21	-43.5%
CCOc1cc2nc(-c3ccc(OC)c(OC)c3)nc(N3CCOCC3)c2cc1OC	-15.5%
Cc1ccc(-c2cc(C(=O)N3CCCc4ccccc43)no2)cc1	-75.6%
COc1ccc(NC(=O)CN2CC(c3ccccc3)CC2=O)cc1OC (stereo not shown)	8.33%
Cc1cccc(-c2onc3ccc(C4(C)OCCO4)cc23)c1	-1.6%
Cc1ccc(N2CC(O)(c3cccs3)[N+]3=C2CCCC3)cc1.[Br-] (stereo not shown)	-32.3%
CNCCc1ccc(OC)c(OC)c1	19.4%
COc1ccc(C(=O)ON=C2CCN(c3ccc([N+](=O)[O-])cc3)CC2)cc1	-68.5%
CC(=O)Nc1ccc(CN2CCCC(CCC(=O)NCc3ccccc3F)C2)cc1 (stereo not shown)	-8.19%
COc1ccc(N2CCN(C3CCCN(Cc4cccc(C)c4)C3)CC2)cc1 (stereo not shown)	-32.8%

SMILES	hERG current change (%, negative = inhibition) at 10uM
CCCCNC(=O)c1ccc(N2CCC3(CC2)OCCO3)c([N+](=O)[O-])c1	-22.2%
O=C(CN1CCCC1)Nc1c(C(=O)C2CC2)oc2ccccc12	-9.92%
Cc1c(Cl)cccc1NC(=O)NN1CCN(C)CC1	-0.937%
CCOc1ccc(/C=C/c2[nH]c(=O)[nH]c(=O)c2[N+](=O)[O-])cc1	8.01%
Cc1cccn2c(=O)c3cc(C(=O)NCCN4CCOCC4)c(=N)n(CCc4ccccc4)c3nc12	-75%
Cc1ccc(NC(=O)CCn2cnc3cc(C)c(C)cc32)cc1	-8.26%
CN(C)S(=O)(=O)c1ccc(NC(=O)Cn2ccsc2=N)cc1	13.7%
CCN(CC)CCN1C(=O)c2ccccc2NC1c1cccc(F)c1 (stereo not shown)	-68.2%
COc1ccc(N2CC(C(=O)Nc3c(C(N)=O)oc4ccccc34)CC2=O)cc1 (stereo not shown)	-15%
O=C(CSc1nnc(-c2cnccn2)n1Cc1ccco1)c1ccc2ccccc2c1	-15.4%
COc1ccccc1NC(=O)/C(C#N)=C/c1ccc(OCCN2CCOCC2)c(OC)c1	-6.48%
COc1ccc(C2=NC(CO)(CO)CO2)cc1	19%
CCN(CC)CC(=O)NN(Cc1ccccc1)c1ccccc1.O=C(O)C(=O)O	-73.6%
COc1ccc(C(CNC(=O)c2cc3c(s2)CCCC3)N2CCOCC2)cc1 (stereo not shown)	-23.5%
COC(=O)c1ccc(NC(=S)NC2CCc3ccccc32)cc1 (stereo not shown)	-13.9%
CC1(C)CC(=O)C(Sc2ccccc2[N+](=O)[O-])=C(O)C1	4.99%
COc1ccc(-c2cn(-c3ccccc3)c3[n+]2CCS3)cc1	-38%
CCc1ccccc1N(CC(=O)N1CCCCC1)S(=O)(=O)c1ccccc1	10.6%
COc1ccc(CN2CCN(Cc3ccccc3F)CC2)cc1OC.O=C(O)C(=O)O	-22.6%
O=C(N/N=C\c1cc([N+](=O)[O-])ccc1N1CCCC1)c1ccccn1	-3.3%
COc1ccc(NC(=O)CN2CCC(C(=O)c3ccc(C)cc3)CC2)c(OC)c1	-29.8%
COc1cccc(C(=O)NN2C(=S)N(c3ccccc3)C(=O)C2CC(N)=O)c1 (stereo not shown)	16.2%
